About 79,000 compounds went through this panel and 15% of them were active in at least one assay; those are over-represented in the sample as a whole. Values without a mark were called inactive. Active and inactive are the calls of the source. Rule as the data show it: active = growth inhibition above about 70%; inactive = the rest.
Columns and labels:
[1] = NCI Yeast Anticancer Drug Screen. Data for the rad50 strain (AID 155);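 also: 0% = growth of vehicle-only cultures of the same strain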; settings: S. cerevisiae rad50 strain growth inhibition, stronger effect = higher value
Summary of the method: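 Inhibition values express reduced yeast growth in compound-treated cultures relative to vehicle-treated controls.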

[2] = NCI Yeast Anticancer Drug Screen. Data for the mec2-1 strain (AID 157); settings: S. cerevisiae mec2-1 strain, stronger effect = higher value
Summary of the method: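 Growth inhibition is read against vehicle-treated controls after compound exposure of the mec2-1 yeast strain, which is defective in DNA damage repair or cell cycle control.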

[3] = NCI Yeast Anticancer Drug Screen. Data for the sgs1 mgt1 strain (AID 161);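 also: 0% = growth of cultures given vehicle only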; settings: S. cerevisiae sgs1 mgt1 strain, stronger effect = higher value
Summary of the method: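 Growth of a repair-deficient yeast mutant was monitored after compound treatment and expressed as inhibition relative to vehicle-treated cultures.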

[4] = NCI Yeast Anticancer Drug Screen. Data for the cln2 rad14 strain (AID 165);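 also: 0% = growth equal to vehicle treated cultures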; settings: S. cerevisiae cln2 rad14 strain, stronger effect = higher value
Summary of the method: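 Growth inhibition, relative to vehicle-treated controls, is the read-out. The test organism is a yeast strain with defined genetic alterations, cln2 rad14.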

[5] = NCI Yeast Anticancer Drug Screen. Data for the bub3 strain (AID 167); settings: S. cerevisiae bub3 mutant strain, stronger effect = higher value
Summary of the method: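 Steps: expose the mutant yeast strain to compound; grow alongside vehicle-treated cultures; measure growth; express inhibition against the vehicle cultures.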

[6] = NCI Yeast Anticancer Drug Screen. Data for the mlh1 rad18 strain (AID 175); settings: S. cerevisiae mlh1 rad18 strain growth inhibition, stronger effect = higher value
Summary of the method: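 Cells of a genetically altered yeast strain, deficient in DNA damage repair, were treated with compound. Their growth was then compared with that of vehicle-treated cultures to give inhibition.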

[7] = at 5.0 µM (retest, dose inferred, filed as 0.5)
[8] = at 50.0 µM (retest, dose inferred, filed as 5.0)

| SMILES | growth inhibition [1, 7] | growth inhibition [1, 8] | growth inhibition ([1]; at 50.0 µM) | growth inhibition [2, 7] | growth inhibition [2, 8] | growth inhibition ([2]; at 50.0 µM) | growth inhibition [3, 7] | growth inhibition [3, 8] | growth inhibition ([3]; at 50.0 µM) | growth inhibition [4, 7] | growth inhibition [4, 8] | growth inhibition ([4]; at 50.0 µM) | growth inhibition [5, 7] | growth inhibition [5, 8] | growth inhibition ([5]; at 50.0 µM) | growth inhibition [6, 7] | growth inhibition [6, 8] | growth inhibition ([6]; at 50.0 µM) |
| --- | --- | --- | --- | --- | --- | --- | --- | --- | --- | --- | --- | --- | --- | --- | --- | --- | --- | --- |
| O=C(CCl)OCC(Cl)Cl | 3% | 2% | 1.25% | 4% | 2% | -2.5% | 1% | 6% | 10.4% | 2% | -4% | 19.6% | -2% | -3% | 6.65% | 9% | 3% | 20.6% |
| C1CC[N-]CC1.C1CC[N-]CC1.N#CO.[Ag] | 99% (active) | 99% (active) | 99.2% (active) | 100% (active) | 99% (active) | 99.5% (active) | 100% (active) | 99% (active) | 99.4% (active) | 99% (active) | 99% (active) | 99% (active) | 99% (active) | 99% (active) | 99.6% (active) | 99% (active) | 99% (active) | 99.3% (active) |
| CNC1=C(C)C(=O)C2=C(C1=O)C(COC(N)=O)C1(O)C3C(CN21)N3C (centres undefined) | 13% | 83% (active) | 72% (active) | 20% | 90% (active) | 74.9% (active) | 19% | 78% (active) | 69.8% | 9% | 84% (active) | 61.4% | 3% | 59% | 52.2% | 47% | 95% (active) | 83% (active) |
| CC(=O)C(Br)C(C)=O.CC(=O)C(Br)C(C)=O.CC(=O)C(Br)C(C)=O.[Rh] | 4% | -2% | 99.2% (active) | -22% | 1% | 99.6% (active) | -1% | 0% | 99.6% (active) | 4% | 4% | 93.7% (active) | 1% | -7% | 99.4% (active) | 6% | -18% | 99.2% (active) |
| C/C(=N\O)C(CN(C)C)C(c1ccccc1)c1c(O)c2ccccc2oc1=O (centres undefined) | 25% | 25% | 76.5% (active) | 12% | 12% | 63.4% | 15% | 15% | 82.2% (active) | 4% | 4% | 75.8% (active) | 12% | 12% | 74.7% (active) | 14% | 14% | 75.2% (active) |
| O=C(Nc1ccccc1)c1cc([N+](=O)[O-])ccc1O | -1% | 98% (active) | 95.7% (active) | 0% | 97% (active) | 92% (active) | 2% | 95% (active) | 62.5% | -2% | 86% (active) | 32.5% | 0% | 96% (active) | 90.5% (active) | 12% | 96% (active) | 97.5% (active) |
| O=P(Nc1ccccc1)(Oc1ccccc1)N1CCN(c2ccccc2)CC1 (centres undefined) | 0% | 97% (active) | 71.2% (active) | -29% | 96% (active) | 80.7% (active) | -32% | 97% (active) | 84.5% (active) | 22% | 96% (active) | 85.9% (active) | 14% | 96% (active) | 87.2% (active) | -1% | 96% (active) | 86.5% (active) |
| COc1ccc2c(c1O)C13CCN(C)C(C2)C12C=CC(=O)C3c1c(O)ccc(O)c12 (centres undefined) | -2% | 59% | 76.7% (active) | 13% | 66% | 66.5% | 17% | 77% (active) | 89.3% (active) | -2% | 41% | 72.5% (active) | -8% | 55% | 48.7% | 17% | 88% (active) | 84.5% (active) |
